Source: PubChem (Broad Institute)
PGC1a acetyl inh = PGC1a acetylation modulation, inhibitor mode. 350,000 compounds, 0.17% hits. AID 651687. inhibition, % at 15.6 µM. U2OS PGC1a acetylation, AlphaScreen anti-acetyl-lysine; with virally co-expressed GCN5 acetyltransferase;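 active = every replicate shows inhibition of at least 40%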;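 also: 0% = neutral control wells and 100% = positive control wells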
PAX8 reporter = PAX8 transcriptional activity inhibition; RMG-I TPO-luciferase reporter, SteadyGlo, 24 h; inhibition, % at 12.6 µM; 360,000 compounds, 1.2% hits;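 active = mean replicate inhibition at least 60% with every replicate also reaching 60%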;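 also: luciferase light reporting Pax8 driven TPO promoter activity; plate controls were median of neutral control wells for no effect and mitoxantrone controls for full effect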
LGR2 inh = Drosophila LGR2 receptor signaling inhibition; 380,000 compounds, 0.35% hits; inhibition, % at 9.99 µM; AID 720647; HEK293 LGR2, CRE-luciferase, bursicon-stimulated, 4 h;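 active = drop in luminescence signal, shown as inhibition above about 50% in the replicate tests, limit read from the data, passing the limit was not always enough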;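 also: agonist challenge used bursicon conditioned medium at about half maximal strength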
rRNA inh HTS = inhibits bacterial ribosomal RNA function over humanized ribosomes. 350,000 compounds, 1.6% hits. GFP signal change (wild-type ribosome), % (concentration not given with the values). E. coli WT GFP vs humanized-ribosome RFP mutants, fluorescence, 24 h; stronger effect = lower value; DMSO median 0, no signal -100;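 active = significant combined selectivity score with lowered wild-type GFP, culture density cut under 30%, mutant RFP and density less affected; inactive = any of these conditions unmet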
EWS-Fli block = EWS/Fli transcriptional activity inhibition; inhibition, % at 12.6 µM; A673 NR0B1-luciferase reporter, viability-normalised; 350,000 compounds, 0.67% hits;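 active = mean inhibition of at least 50% after viability correction, with every replicate also passing that limit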;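 also: firefly luciferase signal divided by Alamar Blue viability fluorescence both relative to DMSO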
SIRT5 block = blocks human SIRT5 desuccinylation of peptide | Purified SirT5, succinyl-peptide AMC, trypsin-coupled fluorescence | AID 652115 | inhibition, % at 15 µM | 330,000 compounds, 1.1% hits | Q9NXA8; in the data active = inhibition above about 15%
Target sequence (Q9NXA8 whole entry, looked up): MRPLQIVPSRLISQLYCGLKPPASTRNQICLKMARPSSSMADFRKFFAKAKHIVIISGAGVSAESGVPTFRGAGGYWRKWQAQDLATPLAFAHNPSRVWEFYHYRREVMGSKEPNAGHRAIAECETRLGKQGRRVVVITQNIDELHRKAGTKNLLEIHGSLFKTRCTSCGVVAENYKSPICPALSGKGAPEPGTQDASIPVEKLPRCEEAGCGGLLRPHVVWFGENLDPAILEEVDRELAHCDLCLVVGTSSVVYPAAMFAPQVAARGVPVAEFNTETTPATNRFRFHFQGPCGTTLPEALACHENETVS
Starred values were filed as active, the others as inactive; x = not tested or not shown; ! = repeats disagree. Compounds with a hit are over-represented: about 3.4% of the library has one in this group of screens.

SMILES	PGC1a acetyl inh	PAX8 reporter	LGR2 inh	rRNA inh HTS	EWS-Fli block	SIRT5 block
C[C@@H]1CCCCO[C@@H](CN(C)C(=O)CCCN(C)C)[C@H](C)CN([C@@H](C)CO)C(=O)c2cc(NC(=O)Nc3ccc(F)cc3)ccc2O1	2	-41	-7	2	-21	1
O=[N+]([O-])c1ccc(CSCc2ccc([N+](=O)[O-])cc2)cc1	x	-23	0	12	6	0
O=C(Nc1ccccc1Br)C1CCN(S(=O)(=O)c2cccs2)CC1	-10	-9	-2	-16*	-7	x
N#C/C(=N\Nc1cccc([N+](=O)[O-])c1)C(=O)c1ccc(Br)cc1	5	91*	44	-34	26	6
CCNC(=O)C1(C)CCN(C(=O)c2ccccc2F)C1 (stereo not drawn)	0	96*	4	14	2	9
COc1cccc(CN(C)C[C@H]2OCc3ccccc3-c3ccccc3C(=O)N([C@H](C)CO)C[C@H]2C)c1	x	x	x	-4	x	x
C[C@H]1CN([C@@H](C)CO)S(=O)(=O)c2ccc(C#Cc3ccc(F)cc3)cc2O[C@@H]1CN(C)C(=O)NC1CCCCC1	11	91*	37	0	12	18*
Cc1occc1C(=O)NCc1ccccc1	-3	x	x	x	x	x
C[C@@H]1CN([C@@H](C)CO)C(=O)c2cc(-c3ccc(F)cc3)cnc2O[C@@H]1CN(C)C(=O)C1CCC1	-2	x	3	-7	-1	-2
O=C(N/N=C/c1ccncc1)c1ccccn1	-4	-68	-12	-1	-33	1
Cc1ccc(S(=O)(=O)NNC(=S)Nc2ccccc2)cc1	-4	x	x	x	x	x
CO[C@@H]1CN(C)C(=O)c2ccc(NS(=O)(=O)c3ccc(C)cc3)cc2OC[C@H](C)NC[C@@H]1C	-6	x	-23	2	-6	-3
C/C=C/c1ccc2c(c1)O[C@H](CN(C)C(=O)CN1CCOCC1)[C@H](C)CN([C@H](C)CO)S2(=O)=O	-6	x	9	1	-24	1
Cn1cnc([N+](=O)[O-])c1Oc1cccc2ccccc12	x	15	21	x	x	x
C[C@H](CO)N1C[C@H](C)[C@@H](CN(C)S(=O)(=O)c2cccs2)OCCCC[C@H](C)Oc2ccc(NC(=O)CCC(F)(F)F)cc2C1=O	6	2	-7	-3	5	5
O=C(Nc1ccc(Cl)cc1)N1C[C@@H]2[C@H](c3ccccc31)[C@@H](CO)N2C(=O)c1ccccn1	-3	-6	2	-25*	-18	x
O=C(CSCc1ccccc1)N/N=C/c1ccccc1OCc1ccccc1	-20	x	-16	-27*	-9	-4
COc1ccc2c3c(n(C)c2c1)[C@@H](CO)N(C(=O)C1CC1)CC31CCN(CC2CCCC2)CC1	x	-6	-1	-1	-2	0
C[C@@H]1CN([C@@H](C)CO)S(=O)(=O)c2ccc(-c3cncnc3)cc2O[C@@H]1CN(C)C(=O)c1cccc(F)c1	-6	-19	-27	-3	-7	x
Cc1[nH]c2ccc(-c3n[nH]c(=S)n3C)cc2c1C	-28	x	-2	-16*	-10	0
CC(=O)Nc1cccc(C(=O)/C=C/c2ccc(Br)cc2)c1	x	35	60*	-18	18	-6
COc1ccc(C(=O)N/N=C/c2ccc(OC(=O)c3cccs3)cc2)cc1	x	101*	-3	4	-3	1
NC(=O)C1CCN(C(=O)CN(C2CCCCC2)S(=O)(=O)c2ccc(F)cc2)CC1	5	1	4	-26*	4	-7
CCn1cc(C(=O)OC)c(=O)c2cc(S(=O)(=O)N(C)C3CCCCC3)ccc21	-22	6	4	-7	-3	27*
CSc1ccc(C2NN=C(c3ccccc3)S2)cc1 (stereo not drawn)	-4	-5	84*	20	44	-2
SMILES	PGC1a acetyl inh	PAX8 reporter	LGR2 inh	rRNA inh HTS	EWS-Fli block	SIRT5 block
COc1cccc(-c2csc3ncnc(Sc4nnnn4C)c23)c1	0	99*	46	-1	19	-4
Cc1ccc(S(=O)(=O)/N=C2\C=C(Nc3cccc(C(=O)O)c3)C(=O)c3ccccc32)cc1	-1	-44	-27	3	-73	-3
Cc1ccc(OCCOCCn2cnc3ccccc3c2=O)c([N+](=O)[O-])c1	x	1	-19	-7	8	1
Oc1ccc(C[C@H]2CN([C@@H](Cc3ccc(O)cc3)CN3CCC[C@@H]3CN3C(=S)NC[C@@H]3Cc3ccccc3)C(=S)N2CC2CCCCCC2)cc1	-8	89*	8	x	34	-2
CC1(C(=O)NCc2ccco2)Cc2c(-c3ccc(C(N)=O)cc3)ccnc2O1 (stereo not drawn)	7	18	19	2	47	x
C[C@@H]1CN([C@H](C)CO)C(=O)c2cccc(NC(=O)CCCCCC(=O)Nc3ccccc3N)c2O[C@H]1CN(C)Cc1ccccc1	-25	49	29	-13	35	13
CN(C)c1cc[n+](CC(=O)c2ccc(-c3ccccc3)cc2)cc1	x	98*	4	-15	37	-3
O=C(Nc1ccc(Cl)cc1)N1C[C@@H]2[C@H](c3ccccc31)[C@H](CO)N2C(=O)c1ccccn1	2	16	-30	-53*	-16	0
CO[C@H]1CN(C)C(=O)c2cc(NC(=O)Nc3ccccc3F)ccc2OC[C@H](C)NC[C@@H]1C	-7	x	0	-1	8	11
Cc1ccc(S(=O)(=O)Nc2cccc3c2O[C@@H](CN(C)C(=O)Nc2ccc(F)cc2)[C@H](C)CN([C@H](C)CO)C3=O)cc1	4	-27	18	-1	-11	7
O=C(CN1CC(c2ccccc2)CC1=O)N/N=C/c1cc(Br)ccc1O (stereo not drawn)	x	21	13	-40	14	20*
CCCCCC(=O)N1C[C@H](n2cc(-c3ccc(F)cc3)nn2)[C@@H](O)C[C@@H]1c1ccc(C)cc1	67*	6	-5	-14	5	2
CC(NC(=O)CN1CCN(c2cccc(Cl)c2)CC1)c1ccccc1 (stereo not drawn)	8	23	0	-28*	10	-9
C[C@@H]1CCCCO[C@@H](CN(C)Cc2ccc(C(=O)O)cc2)[C@H](C)CN([C@H](C)CO)C(=O)c2cc(NC(=O)c3ccccc3)ccc2O1	13	1	12	3	1	1
O=C(C[C@H]1CC[C@@H]2[C@H](COC[C@H](O)CN2Cc2ccc(Cl)cc2)O1)NCc1cccc(F)c1	-12	x	5	-2	x	0
Cc1cccc(OCc2nc(-c3cccnc3)no2)c1	-3	92*	-14	7	-38	-4
Cn1nc(CSc2ccccc2)c(C=O)c1Cl	2	-12	-32	8	-22	15*
COc1ccc(NC(=O)Nc2ccc3c(c2)C(=O)N([C@H](C)CO)C[C@@H](C)[C@@H](CN(C)Cc2ccc(Cl)c(Cl)c2)O3)cc1	10	x	-7	-4	-5	3
C[C@H](CO)N1C[C@H](C)[C@H](CN(C)Cc2ccc(Oc3ccccc3)cc2)Oc2ccc(NS(=O)(=O)c3ccccc3)cc2C1=O	10	-19	-25	9	-4	14
